Assay results published in PubChem BioAssay.
The source made the active and inactive calls.

assay: CREB reporter modulators without forskolin, primary screen, cell-based, PC12, CRE-LacZ reporter, unstimulated (AID 1145); conditions: no forskolin, luminescence, 4.5 h, higher = more signal, called active from +8 up or from −8 down

z-score, inactive:
CCOC(=O)C1=C[C@@H](C(C)(C)C)N(S(=O)(=O)c2ccc(C)cc2)[C@H]1c1ccc(OC)cc1 0.238
CCCCC(=C=CC[C@H](O)c1ccccc1OCCO)CCO 4.29
C=CCC(OC(C)=O)[C@@H]1[C@@H](N(Cc2cccc3ccccc23)C(=O)c2ccc(C)cc2)c2cc(OCCCO)ccc2N1C(=O)Cc1ccc2ccccc2c1 (stereo partly specified) 1.46
COC(=O)[C@@]1(Cc2ccc(F)cc2)[C@@H]2C(=CC(=O)[C@H]2CC(=O)C(=O)N2CCCC2)CN1C(=O)c1ccccc1 -0.189
COCCCNC(=O)[C@@]1(c2ccc([N+](=O)[O-])cc2)CC(=O)N(C2CCCCC2)[C@@H]1c1ccc(CO)cc1I 0.414
C=CCOC(=O)[C@H]1[C@@H]2C(=O)O[C@@H](c3ccccc3)[C@@H](c3ccccc3)N2[C@@H](c2ccc(OCCOC(=O)[C@H]3C[C@H]4C(=O)NCC(=O)N4[C@H]3c3ccc(O)cc3)cc2)[C@]12C(=O)Nc1ccccc12 -1.08
CC1CC/C=C\[C@H]2OC34C=CCN(CCN5CCOCC5)C(=O)[C@H]3N(C(CO)C(C)C)C(=O)[C@@H]4C2C(=O)O1 (stereo partly specified) -0.0778
CC(C)c1ccc(NN2C(C(O)c3ccccc3)C=CC3C(=O)N(c4ccccc4)C(=O)C32)cc1 (stereo unspecified) 0.433
[N-]=[N+]=Nc1ccccc1C[C@@]1(C(=O)NCC(O)CO)N=C(c2ccc(OCCCO)cc2)O[C@@H]1c1ccccc1N=[N+]=[N-] (stereo partly specified) 0.825
C=C(CCCC)C(=O)CC[C@@H](OC(C)=O)c1ccc(OCCO)cc1 0.653
CN1C(=O)C2CC=C(C3=CCO[C@@H]3[C@H]3CCCN3S(=O)(=O)c3ccccc3[N+](=O)[O-])CC2C1=O (stereo partly specified) -0.505
CC(C)[Si](C#Cc1ccccc1)(O[C@H](c1ccccc1)c1cn(Cc2ccccc2)nn1)C(C)C -0.635
COCCOC(=O)N1C(=O)[C@@]2(c3cc(C#CCNC(N)=O)ccc31)[C@H](C(N)=O)[C@H]1C(=O)O[C@H](c3ccccc3)[C@H](c3ccccc3)N1[C@@H]2c1ccc(O)cc1 0.619
[N-]=[N+]=NCc1ccccc1C[C@]1(C(=O)N2CCCCC2)COC(c2ccc(OCCCO)cc2)=N1 1.93
C=CCNC(=O)[C@H]1[C@@H]2C(=O)O[C@@H](c3ccccc3)[C@@H](c3ccccc3)N2[C@@H](c2ccc(OCCO)cc2)[C@]12C(=O)N(C(=O)OCCOC)c1ccc(C#CCC(C(=O)OC)C(=O)OC)cc12 0.0614
CCCCC(=C=CC[C@@H](O)c1ccccc1OCCO)C[C@@H](O)c1ccccn1 2.72
COC(=O)C(CC#Cc1ccc2c(c1)[C@]1(C(=O)N2)[C@H](C(=O)NC[C@H](O)c2ccccc2)[C@H]2C(=O)O[C@H](c3ccccc3)[C@H](c3ccccc3)N2[C@@H]1c1ccc(O)cc1)C(=O)OC 0.488
COCCOC(=O)N1C(=O)[C@@]2(c3cc(C#CC4=CCCCC4)ccc31)[C@H](c1ccc(O)cc1)N1[C@H](c3ccccc3)[C@H](c3ccccc3)OC(=O)[C@H]1[C@@H]2C(=O)N1CCc2cc(OC)c(OC)cc2C1 -0.375
CC[C@@H](O[Si](C#C[Si](C(C)C)(C(C)C)C(C)C)(C(C)C)C(C)C)c1cn(Cc2cccc(Cl)c2)nn1 -0.272
C=C(CCCC)/C(=C/C[C@@H](OC(C)=O)c1cccc(OCCO)c1)c1cc(C(=O)OC)ccc1OC 4.5
CCCN1C(=O)[C@@]2(c3ccc([N+](=O)[O-])cc3)CC(=O)N(C3CCCCC3)[C@@H]2c2ccc(CO)cc21 0.389
O=C1O[C@H](c2ccccc2)[C@H](c2ccccc2)N2[C@H]1[C@@H](C(=O)N1CCN(c3ncccn3)CC1)[C@]1(C(=O)Nc3ccc(C#CC4(O)CCCCCC4)cc31)[C@H]2c1ccc(O)cc1 -0.258
CC[C@@H](O[Si](C#C[Si](C(C)C)(C(C)C)C(C)C)(C(C)C)C(C)C)c1cn([C@H](CO)Cc2ccccc2)nn1 -0.607
[N-]=[N+]=NCc1ccccc1[C@H]1OC(c2ccc(OCCCO)cc2)=N[C@@]1(CCS(=O)(=O)c1ccccc1)C(=O)O -0.435
COC(=O)[C@@]1(Cc2ccc(F)cc2)[C@H]2c3cc(C(=O)N4CCCC4)n(Cc4ccc(OC(F)(F)F)cc4)c3C[C@H]2CN1C(=O)c1ccccc1 -0.185
CC(C)(C)OC(=O)CC[C@]1(C(N)=O)N=C(c2ccc(OCCCO)cc2)O[C@H]1c1ccccc1N=[N+]=[N-] 1.05
O=C1OCC=C[C@H]2OC34C=CCN(Cn5nnc6ccccc65)C(=O)[C@H]3N(CCO)C(=O)[C@@H]4[C@@H]12 (stereo partly specified) 0.455
COc1cccc(C)c1NC(=O)O[C@H]1[C@H](OC(=O)Nc2ccc3c(c2)OCO3)[C@H](OC(=O)Nc2ccc3c(c2)OCO3)[C@@H](OC)O[C@@H]1CO 0.558
CN1C(=O)C2C=CC(C(O)c3cccs3)N(N(c3ccccc3)c3ccccc3)C2C1=O (stereo unspecified) 1.21
[N-]=[N+]=NCc1ccccc1[C@H]1OC(c2ccc(OCCCO)cc2)=N[C@@]1(Cc1ccccc1N=[N+]=[N-])C(=O)O -0.137
C[C@H]1C2[C@H](Cc3ccccc3)NC(=O)[C@]23C(=O)N[C@@H](Cc2ccccc2)C(=O)N2CCC[C@H]2C(=O)NC/C=C/CC/C=C/C3[C@@H]2O[C@]12C (stereo partly specified) 0.941
COc1ccc(C(=O)Nc2ccc(CN3C(=O)[C@]4(O[C@H](CC(=O)N(CCO)Cc5ccccc5)[C@@H]([Si](C)(C)c5ccc(OC)cc5)[C@@H]4C)c4ccccc43)cc2)cc1 0.339
CCCC=C(CCC)[C@@H](NC(=O)c1ccc(C(=O)OC)cc1)c1ccc(C(=O)OC)cc1 1.53
O=C1C2C=CC(C(O)c3ccccn3)N(Nc3ccc([N+](=O)[O-])cc3)C2C(=O)N1c1ccccc1 (stereo unspecified) 0.379
O=C1C2C=CC(C(O)C3CCCCC3)N(Nc3ccccc3F)C2C(=O)N1c1ccccc1 (stereo unspecified) 0.826
C=C(CCCC)/C(=C/C[C@@H](OC(C)=O)c1ccc(OCCO)cc1)c1cc(C(=O)OC)ccc1OC 5.45
